Screening results deposited in PubChem BioAssay by National Center for Advancing Translational Sciences (NCATS).
Sampled rows, rich in hits. Any-hit rate of the full collection: about 0.54%.
LDHA inh = blocks human lactate dehydrogenase A | P00338 | purified LDHA, NADH/diaphorase-resazurin fluorescence; active compounds read low | activity change, % (values are at about 110 or 230 µM) | 480,000 compounds, 0.15% hits; in the data active means activity change below about -30%; inconclusive means mostly about -25% to -30%;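 further: plate controls were DMSO wells for no effect and wells without enzyme for full effect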
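LDH5 2 nM; NADH 0.06 mM, pyruvate 0.2 mM; 200 mM Tris pH 7.4, EDTA, Tween-20; 5 min RT. Detection: diaphorase 0.133 mg/mL + resazurin 37 µM, fluorescence ex540/em590 at 0 and 20 min; normalized to enzyme-free and DMSO wells.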
mIDH1 inhibitor = blocks human mutant IDH1 R132H enzyme; IDH1-R132H enzyme, NADPH consumption, diaphorase/resazurin fluorescence; Potency, µM (titrated, usually from 76.6 µM), inactives show at the highest dose activity change, negative = inhibition, usual class: inhibitors; 390,000 compounds, 0.093% hits; AID 602179; further: potency means the concentration at half of the fitted maximal effect; on the % scale 0 is the no-effect control and ±100 the full control effect; nearly all actives have a fitted effect of over 65% in size
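IDH1-R132H (0.5 ug/mL dispensed) in pH 7.5 Tris buffer was preincubated 30 min with compound, then given a substrate mix of 0.016 mM NADPH and 2 mM alpha-KG for 80 min at room temperature; remaining NADPH was read by diaphorase/resazurin fluorescence.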
pAkt inh = Akt phosphorylation inhibition | activity change, % for hits at 50 µM | AID 651550 | Neuro2A IGF-stimulated pAkt S473 HTRF, 20 min; active compounds read low | 360,000 compounds, 0.32% hits; in the data active means activity change below about -80%; inconclusive means mostly about -51% to -80%; further: on the % scale 0 is the no-effect control and ±100 the full control effect
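Neuro2A cells in DMEM with 0.5% FBS, overnight at 37 deg C, given compound at single 50 µM final, then IGF (6 nM final) for 20 min at 37 deg C. Lysed; phospho-Akt Ser473 by HTRF after 24 h, 665/615 ratio.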
Menin-MLL FL inh = inhibitors of human menin-MLL interaction, wild-type MLL peptide; FP activity change, % at 61.4 µM; Fluorescence polarization, fluorescein-MLL peptide displacement from menin; 290,000 tested, under 10 active; active means well fitted curve in the direction sought with a large enough effect in the polarisation, not every such curve was filed as active; inconclusive means small, poorly fitted or top-dose-only effect, or effect the other way, or a change in a side signal; inactive means no such curve, though single readings can be large or run the other way; the % refers to the polarisation; further: % of control where 0% means no effect
Menin MLL FP TR = menin-MLL binding inhibition, Texas Red mutant peptide. Potency, µM (top dose mostly 61.6 µM), inactives show at the highest dose FP activity change, negative = inhibition, most hits filed as inhibitors. 270,000 compounds, 0.23% hits. AID 1768. Menin + Texas Red MLL mutant peptide, fluorescence polarization; active means well fitted inhibition curve with a large enough effect in the polarisation, with a control signal flat, not every such curve was filed as active; inconclusive means small, poorly fitted or top-dose-only effect, or effect the other way, or a change in a side signal; inactive means no such curve, though single readings can be large or run the other way; the % refers to the polarisation; further: potency means the concentration at half of the fitted maximal effect; % of control where 0% means no effect
Target sequence (O00255 whole entry, looked up): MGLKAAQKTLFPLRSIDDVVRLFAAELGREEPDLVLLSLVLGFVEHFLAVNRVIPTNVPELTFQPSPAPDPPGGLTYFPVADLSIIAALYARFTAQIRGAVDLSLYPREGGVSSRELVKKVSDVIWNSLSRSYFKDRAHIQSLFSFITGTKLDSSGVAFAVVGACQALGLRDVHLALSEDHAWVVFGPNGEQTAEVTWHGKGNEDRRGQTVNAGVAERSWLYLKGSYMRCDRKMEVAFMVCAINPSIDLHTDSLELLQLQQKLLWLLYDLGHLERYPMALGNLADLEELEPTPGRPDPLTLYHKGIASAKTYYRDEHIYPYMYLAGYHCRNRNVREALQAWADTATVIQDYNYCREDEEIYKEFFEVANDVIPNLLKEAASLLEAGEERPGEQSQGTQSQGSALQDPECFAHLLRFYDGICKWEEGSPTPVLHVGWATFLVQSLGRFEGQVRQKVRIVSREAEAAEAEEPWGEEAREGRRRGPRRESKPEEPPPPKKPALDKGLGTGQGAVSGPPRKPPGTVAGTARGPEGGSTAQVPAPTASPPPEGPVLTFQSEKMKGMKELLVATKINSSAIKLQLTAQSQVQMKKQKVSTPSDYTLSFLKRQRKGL
MLL CXXC-DNA inh = blocks binding of human MLL CXXC domain to DNA | AID 2662 | 290,000 compounds, 0.037% hits | Q03164 | Potency, µM (doses to about 115 µM), for inactives: top-dose activity change, negative = inhibition, most hits filed as inhibitors | MLL-CXXC / FITC-HOXA9 DNA fluorescence polarization; active means well fitted inhibition curve with a large enough effect in the polarisation, with a control signal flat, not every such curve was filed as active; inconclusive means small, poorly fitted or top-dose-only effect, or effect the other way, or a change in a side signal; inactive means no such curve, though single readings can be large or run the other way; the % refers to the polarisation; further: potency means the concentration at half of the fitted maximal effect
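Steps: dispense CXXC domain solution (7 uM) → pin compounds or unlabeled HOX-A9 DNA control → 5 min ambient → add FLSN-HOX-A9 solution (50 nM) → spin → 30 min ambient → fluorescence polarization. Tris pH 7.5/NaCl/DTT/BSA buffer.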
IDH1 autofl = autofluorescence interference, mutant IDH1 hit counter-screen | Resorufin detection reagent fluorescence interference, cell-free | shares compounds with mIDH1 inhibitor | 750 tested, under 10 active | inhibition of signal, % at 51.2 µM;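 further: 0% = wells with normal resorufin and full inhibition = wells lacking resorufin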
WT IDH1 inh = wild-type IDH1 (human) inhibition counterscreen. 750 compounds, 9% hits. Potency, µM (series often up to 115 µM), inactives show at the top dose activity change, negative = inhibition, actives largely listed as inhibitors. WT IDH1 enzyme, NADPH diaphorase/resazurin fluorescence. shares compounds with mIDH1 inhibitor;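 further: potency means the concentration at half of the fitted maximal effect; 0% = full WT IDH1 enzyme control and full inhibition = no enzyme wells; nearly all actives have a fitted effect of over 55% in size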
IDH1 R132H conf = inhibits human mutant IDH1 enzyme in cherrypick confirmation | shares compounds with mIDH1 inhibitor | IDH1 R132H enzyme, NADPH diaphorase/resazurin fluorescence | Potency, µM (series often up to 76.6 µM), without a hit: at the highest dose activity change, negative = inhibition, usual class: inhibitors | 750 compounds, 83% hits | AID 624002; further: potency means the concentration at half of the fitted maximal effect; nearly all actives have a fitted effect of over 50% in size
* marks the source's active call; other numbers are inactive results; i = inactive; ? = inconclusive; · = no result given. Unless noted, the call rests on the fitted dose curve; in most records, active means well fitted curve in the direction sought with a large enough effect; inconclusive means small, poorly fitted or top-dose-only effect, or another doubt; inactive means no such curve, though single readings can be large; an effect the other way counts as inactive or inconclusive.

SMILES | LDHA inh | mIDH1 inhibitor | pAkt inh | Menin-MLL FL inh | Menin MLL FP TR | MLL CXXC-DNA inh | IDH1 autofl | WT IDH1 inh | IDH1 R132H conf
Cn1nc(C(=O)N2CCN(c3ccccc3F)CC2)c2ccccc2c1=O | 8 | · | · | · | · | · | · | · | ·
CS(=O)(=O)c1ccc(C(=O)OCc2nnc(-c3ccccc3)o2)cc1[N+](=O)[O-] | -2 | ? | i | -9 | -3% | ? | -4 | 9% | 25µM*
O=C(c1nn2c(C(F)(F)F)cc(-c3ccco3)nc2c1Br)N1CCCCCC1 | 1 | · | · | · | · | · | · | · | ·
O=C(c1ccncc1)N1N=C(c2ccc(Cl)cc2)CC1c1ccccc1O (configuration not stated) | -6 | 52µM* | i | 9 | 22% | -8% | 2 | -2% | 35µM*
CC(C)=CCc1c(O)cc(O)c2c(=O)c3c(CC=C(C)C)c(O)ccc3oc12 | -21 | 45µM* | i | · | · | · | 4 | 6% | 40µM*
COc1ccc(OC)c(NC(=O)CN2C(=O)C3(OCCCO3)c3ccccc32)c1 | 1 | 4% | i | 1 | -2% | 0% | · | · | ·
CCOC(=O)c1ccc(N2C(=O)c3[nH]nc(-c4ccccc4)c3C2c2cccs2)cc1 (configuration not stated) | -9 | ? | · | · | · | · | 2 | 11% | -14%
O=C1CSC2(C(=O)N(Cc3ccccc3)c3ccccc32)N1c1ccc(Cl)cc1 (configuration not stated) | -6 | ? | · | · | · | · | 3 | 11% | 25µM*
Cn1nc(C(=O)N2CCOCC2)c2c1-c1ccsc1CC2 | 69 | · | · | · | · | · | · | · | ·
CCCOC(=O)CSC1=C(C#N)C(c2ccccc2OC)C(C#N)C(=O)N1 (configuration not stated) | -16 | ? | i | 1 | -7% | 3% | 6 | 91% | 45µM*
CCN1CC=C2C(C#N)=C(N)C(C#N)(C#N)C(c3cc(Cl)ccc3Cl)C2C1 (configuration not stated) | 1 | ? | i | 1 | -13% | ? | 3 | 6% | -17%
COCc1ccc(-c2c(-c3ccc(OC)cc3)oc(=O)c3cc(OC)c(OC)cc23)cc1 | -16 | 32µM* | i | · | · | · | -5 | -4% | 10µM*
O=S(=O)(Nc1ccc(S(=O)(=O)Nc2nccs2)cc1)c1ccc(Br)cc1 | -3 | ? | i | · | · | 14% | 2 | 8% | 40µM*
CC1C(=O)CC[N+](C)(C)C1C (configuration not stated) | 4 | · | · | · | · | · | · | · | ·
CC(C)(C)c1cc(Cl)ccc1OCCOCCN1CCCC1 | -7 | -4% | i | 0 | 4% | 6% | · | · | ·
N#CC(=C1C=C(Br)C(=NO)C=C1Cl)c1ccc(Cl)cc1 | 6 | ? | i | · | · | · | 6 | ? | 28µM*
COc1ccc(N(C(=O)c2cnccn2)C(C(=O)NC2CCCCC2)c2ccccc2)cc1 (configuration not stated) | 1 | ? | i | -5 | -10% | 4% | -8 | 3% | 35µM*
CC(C)N(C(=O)COc1ccc2ccc(=O)oc2c1)c1ccccc1 | 9 | · | · | · | · | · | · | · | ·
C=CCSC1=C(C#N)C(c2ccccc2OCC)C(C#N)C(=O)N1 (configuration not stated) | -12 | ? | i | -1 | ? | 0% | 2 | 56% | 45µM*
Cc1ccc(C(=O)CCC(=O)NC2CCc3ccccc32)cc1C (configuration not stated) | 0 | · | · | · | · | · | · | · | ·
CCOc1ccccc1N(C(=O)c1snc(C(N)=O)c1N)C(C(=O)NC1CCCC1)c1cccs1 (configuration not stated) | -2 | ? | i | 0 | ? | -1% | 4 | 4% | ?
O=C1c2[nH]nc(-c3ccc(F)cc3)c2C(c2ccccc2F)N1c1ccccc1 (configuration not stated) | 1 | ? | · | · | · | · | 1 | 1% | ?
CCOc1ccccc1N(C(=O)c1snc(C(N)=O)c1N)C(C(=O)NCc1ccccc1)c1ccc(O)cc1 (configuration not stated) | -3 | ? | i | 2 | 20% | 5% | -1 | 10% | 13µM*
Cc1ccccc1NC(=O)C(Sc1ccccc1)c1ccccc1 (configuration not stated) | 6 | · | · | · | · | · | · | · | ·
N#Cc1cn(C2CC2)c(=O)n(Cc2coc(-c3cccc(F)c3)n2)c1=O | -1 | · | · | · | · | · | · | · | ·
CC(c1ccccc1)n1c(-c2cccs2)nc2c(c(=O)c3ccccc3n2C)c1=O (configuration not stated) | -4 | 32µM* | i | 6 | · | 27% | 2 | 20% | 7.9µM*
Cc1ccc(C)c(N(C(=O)c2ccco2)C(C(=O)NC2CCCC2)c2ccco2)c1 (configuration not stated) | -16 | 46µM* | i | 0 | ? | 3% | -4 | 13% | 20µM*
